PubChem BioAssay (NCATS)
Inconclusive results are not listed. Entries that show only a call come without a potency. Activity calls are given as the source filed them. Calls come from the whole dose curve; as a rule, active = well fitted cell-killing curve with a large enough effect; inconclusive = small, poorly fitted or top-dose-only effect; inactive = flat fitted curve, though single readings scatter.

test: qHTS of pediatric cancer cell lines to identify multiple opportunities for drug repurposing: Primary screen for DAOY cells (AID 1347090); details: DAOY medulloblastoma viability, CellTiter-Glo luminescence, 48 h; series mostly up to 46 µM; activity change, negative = cytotoxic: at the top concentration; note: nearly all actives have a fitted effect of over 55% in size
Description: Drug repurposing or repositioning has been offered as a strategy for drug development in oncology programs. This approach has special potential for childhood cancers and other rare or orphan diseases, where the expected return on new drug development has been a disincentive to pharmaceuticals.
In this project we exploit the poly-pharmacology of drugs to discover new indications via phenotypic screening of a panel of 19 well-characterized cell lines derived from solid tumors seen in children and adolescents. The goal is to identify approved drugs with previously unrecognized anticancer properties that has the potential to reveal new mechanisms and biological processes involved in carcinogenesis or drug resistance. We employed a titration-based paradigm (quantitative high-throughput screening or qHTS), where all compounds were tested at multiple concentrations for their effect on cell viability. Concentration-response curves (CRCs) were derived directly from the primary screen, and both potency and efficacy values were used to identify compounds with robust bioactivity profiles. We screened the NIH Chemical Genomics Center (NCGC) Pharmaceutical Collection (NPC) and Mechanism Interrogation Plate (MIPE) small molecule collections of approved and investigational compounds against these cell lines; and measured metabolically active cells after 48 hours of compound treatment as a proxy for cell viability.
Assay Submitter: Nathalia J. Martinez, National Center for Advancing Translational Sciences, National Institutes of Health, Rockville, MD, USA; email: natalia.martinez@nih.gov
[1] Shen, M et al. Quantitative high-throughput phenotypic screening of pediatric cancer cell lines identifies multiple opportunities for drug repurposing. Oncotarget 2017 Dec 19;9(4):4758-4772. PMID 29435139.
The cells were obtained from University of North Carolina (UNC), Pediatric Preclinical Testing Program (PPT), and Coriell Institute (CI).
qHTS cell viability assay:
Cells were assayed in growth media at a density of 500-1,000 cells/well. Five microliters of cells were dispensed into 1,536-well, white, solid-bottom, TC-treated plates (Greiner Bio One) using a multidrop dispenser and incubated at 37 degrees C, 5% CO2, under a humidified atmosphere for 5 hours. Twenty-three nanoliters of compounds and controls (neutral control DMSO or positive control bortezomib at final concentration of 2.3 µM) were subsequently transferred by Kalypsys pintool. For primary screens, the MIPE collection was tested at 11-point dilutions (final concentrations range from 0.78 nM to 46 µM) and the NPC collection at 8-point dilutions (final concentrations range from 0.59 nM to 46 µM). Compounds tested in follow-up screens were assayed at 11-point dilutions. Cells were incubated for 48 hours, followed by addition of 3 uL of CellTiter-Glo (Promega). After a 15 min incubation at room temperature, samples were analyzed for luminescence intensity using a ViewLux High-throughput CCD imager equipped with clear filters.
Potency is the fitted concentration of half-maximal effect.

SMILES	activity change, negative = cytotoxic	Potency
N[C@@H](Cc1ccc(O)c(O)c1)C(=O)O	8.01% (inactive)	
CCCOc1ccc(C(=O)OCCN(CC)CC)cc1N		inactive
OCc1ccc(-c2nn(Cc3ccccc3)c3ccccc23)o1	-18.5% (inactive)	
Cc1ncc([N+](=O)[O-])n1CCO		inactive
N[C@@H](C(=O)N[C@@H]1C(=O)N2C(C(=O)O)=C(Cl)CS[C@H]12)c1ccccc1		inactive
CNNCc1ccc(C(=O)NC(C)C)cc1		inactive
COC(=O)Nc1nc2ccc(Sc3ccccc3)cc2[nH]1		1.06 µM (active)
CCn1cc(C(=O)O)c(=O)c2cc(F)c(N3CCN(C)CC3)cc21		inactive
COc1cccc(N(C)C(=S)Oc2ccc3c(c2)CCCC3)n1		inactive
CCC(=O)O[C@]1(C(=O)SCF)[C@H](C)C[C@H]2[C@@H]3C[C@H](F)C4=CC(=O)C=C[C@]4(C)[C@@]3(F)[C@@H](O)C[C@@]21C	-24.6% (inactive)	
CC(C)(C#N)c1cc(Cn2cncn2)cc(C(C)(C)C#N)c1		inactive
O=C(O)CCn1c2c(c3ccccc31)C[C@H](NS(=O)(=O)c1ccc(F)cc1)CC2		inactive
O=S(=O)(O)CCS		inactive
CCOC(=O)c1ccc(OC(=O)CCCCCN=C(N)N)cc1		inactive
CC(C)(Sc1cc(C(C)(C)C)c(O)c(C(C)(C)C)c1)Sc1cc(C(C)(C)C)c(O)c(C(C)(C)C)c1		inactive
CN(Cc1cc(Br)cc(Br)c1N)C1CCCCC1		inactive
CCn1cc(C(=O)O)c(=O)c2cc(F)c(N3CCNCC3)nc21		inactive
Cc1noc(NS(=O)(=O)c2ccc(N)cc2)c1C		inactive
COc1ncnc(NS(=O)(=O)c2ccc(N)cc2)c1OC		inactive
CC(C)C1CCC(C(=O)N[C@H](Cc2ccccc2)C(=O)O)CC1 (stereo not given in full)		inactive

SMILES	activity change, negative = cytotoxic	Potency
CC(=O)CC(c1ccccc1)c1c(O)c2ccccc2oc1=O (stereo not given)		inactive
CC1CC2C3CCC4=CC(=O)C=C[C@]4(C)[C@@]3(F)[C@@H](O)C[C@]2(C)[C@@]1(O)C(=O)CO (stereo not given in full)	-18.6% (inactive)	
CC1=C(C(=O)O)N2C(=O)[C@@H](NC(=O)C(N)c3ccccc3)[C@H]2SC1 (stereo not given in full)	6.46% (inactive)	
COc1c(N2CCNC(C)C2)c(F)cc2c(=O)c(C(=O)O)cn(C3CC3)c12 (stereo not given)		inactive
CC(C)OC(=O)C(C(=O)OC(C)C)=C1SC=CS1	1.7% (inactive)	
Cc1onc(-c2ccccc2Cl)c1C(=O)N[C@@H]1C(=O)N2[C@@H]1SC(C)(C)[C@@H]2C(=O)O		inactive
CCCCOc1ccc(CC(=O)NO)cc1		11.8 µM (active)
CCN[C@H]1C[C@H](C)S(=O)(=O)c2sc(S(N)(=O)=O)cc21		inactive
COc1cc(NS(=O)(=O)c2ccc(N)cc2)nc(OC)n1		inactive
CN(C)CCc1c[nH]c2ccc(C[C@H]3COC(=O)N3)cc12		inactive
CCCCS(=N)(=O)CCC(N)C(=O)O (stereo not given)	-8.83% (inactive)	
CS(=O)(=O)c1ccc([C@@H](O)[C@@H](CO)NC(=O)C(Cl)Cl)cc1		inactive
CCN1CCCC1CNC(=O)c1cc(S(N)(=O)=O)ccc1OC (stereo not given)	-1.37% (inactive)	
CCC(C)(C)c1ccc(CC(C)CN2C[C@@H](C)O[C@@H](C)C2)cc1 (stereo not given in full)	-19.9% (inactive)	
Cn1nnc2c(C(N)=O)ncn2c1=O		inactive
NC(=O)c1cccnc1		inactive
CCCN[C@H]1CCc2nc(N)sc2C1		inactive
Cc1cccc(Nc2ccncc2S(=O)(=O)NC(=O)NC(C)C)c1		inactive
O=C(O)CSCC(=O)NC1CCSC1=O (stereo not given)		inactive
CN(CCOc1ccc(CC2SC(=O)NC2=O)cc1)c1ccccn1 (stereo not given)		inactive
